Measurements published in PubChem BioAssay (NCATS).
Results filed as inconclusive are left out. A call without a number means that no potency is given here. A number with no mark means an inactive call. Calls of active or inactive are those of the source. The call rests on the fitted dose curve; in most records, active means well fitted inhibition curve with a large enough effect; inconclusive means small, poorly fitted or top-dose-only effect; inactive means no such curve, though single readings can be large or run the other way.

Assay: Primary fluorescence-based thiol-reactive (MSTI) qHTS assay for identification of artifact compounds. (AID 1845221); further: nearly all actives have a fitted effect of over 65% in size;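 on activity change, negative = thiol reactive: thiol-reactive compounds lower the probe fluorescence signal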
Conditions: MSTI thiol-reactivity probe, 1 h; series mostly up to 53.8 µM
Method in brief: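 Probe: MSTI 4 uM, PBS pH 7.4, 2% DMSO. Incubation 1 h, RT, light-protected. Readout fluorescence 525/598 nm.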
Potency means the concentration at half of the fitted maximal effect.

| Compound | Potency | activity change, negative = thiol reactive |
| --- | --- | --- |
| CC(c1ncncc1F)C(O)(Cn1cncn1)c1ccc(F)cc1F (stereo not given) | inactive |  |
| CNC(C)C(=O)NC(C(=O)N1CCCC1c1nc(C(=O)c2ccc(F)cc2)cs1)C1CCCCC1 (stereo not given) | inactive |  |
| C/C=C1\[C@H](O[C@@H]2O[C@H](CO)[C@@H](O)[C@H](O)[C@H]2O)OC=C(C(=O)OC)[C@H]1CC(=O)OC[C@H]1O[C@@H](OCCc2ccc(O)cc2)[C@H](O)[C@@H](O)[C@@H]1O | 2.24 µM (active) |  |
| Cn1nc(C(C)(C)C)cc1C(=O)NC(Cc1cccc(Cl)c1)C(=O)NCC#N (stereo not given) | inactive |  |
| CC(=O)OC[C@@]12C(=O)C[C@@H](C)[C@]3(C[C@@H](c4ccoc4)O[C@H]3OC(C)=O)[C@H]1CCC[C@]21CO1 | inactive |  |
| COC(=O)C1=CO[C@@H](O[C@@H]2O[C@H](CO)[C@@H](O)[C@H](O)[C@H]2O)[C@@H]2C(COC(C)=O)=C[C@H](O)[C@H]12 | inactive |  |
| C=CC(C)(O)CC/C=C(\C)C(=O)OC1C(O)C(CO)OC(OC(=O)C23CCC(C)(C)CC2C2=CCC4C5(C)CCC(OC6OC(COC7OCC(OC(C)=O)C(O)C7OC7OC(COC(C)=O)C(O)C(O)C7O)C(O)C(O)C6O)C(C)(C)C5CCC4(C)C2(C)C(O)C3O)C1OC1OCC(OC2OCC(O)C(OC3OCC(O)C(O)C3O)C2O)C(O)C1O (stereo not given) |  | 213% [at 6.41 µM] |
| NC(=O)C(CCC(F)(F)F)N(Cc1ccc(-c2ncon2)cc1F)S(=O)(=O)c1ccc(Cl)cc1 (stereo not given) | inactive |  |
| COc1cc2c3c(cc4ccccc4c3c1O)NC2=O | 10.6 µM (active) |  |
| CC[C@H]1OC(=O)[C@](C)(F)C(=O)[C@H](C)[C@@H](O[C@@H]2O[C@H](C)C[C@H](N(C)C)[C@H]2O)[C@](C)(OC)C[C@@H](C)C(=O)[C@@H](C)[C@H]2N(CCCCn3cc(-c4cccc(N)c4)nn3)C(=O)O[C@]12C | inactive |  |
